# Assay results as given in PubChem BioAssay (NCATS).
# Records with an inconclusive call do not appear. A call without a number means that no potency is given here. The source made the active and inactive calls. Unless noted, calls come from the whole dose curve; as a rule, active = well fitted curve in the direction sought with a large enough effect; inconclusive = small, poorly fitted or top-dose-only effect, or another doubt; inactive = no such curve, though single readings can be large; an effect the other way counts as inactive or inconclusive.
# Legend:
# [1] = target: Retinoic acid receptor RXR-alpha (Homo sapiens) (UniProt P19793); test: qHTS assay for small molecule agonists of retinoid X receptor alpha signaling (AID 588544; calls by dose curve)
# [2] = target: Thyroid hormone receptor beta (Homo sapiens) (UniProt P10828); test: qHTS assay for small molecule agonists of thyroid hormone receptor beta signaling (AID 588545; calls by dose curve)
# Method in brief: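 Efficacy and EC50 values derive from Hill fits of qHTS titration data, normalized to 10 nM T3 and DMSO-only wells. HEK 293 reporter cells were stimulated for 18 hrs at 37 C, with beta-lactamase activity measured by CCF4 fluorescence.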
# [3] = target: Thyroid hormone receptor beta (Homo sapiens) (UniProt P10828); test: qHTS assay for small molecule antagonists of thyroid hormone receptor beta signaling (AID 588547; active = well fitted inhibition curve with a large enough effect in the signal ratio, with a control signal flat, not every such curve was filed as active; the % refers to the signal ratio;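 note: cells stimulated with 0.4 nM T3 agonist during compound exposure; series mostly up to about 77 µM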); conditions: TR-UAS-bla HEK293, beta-lactamase ratio, antagonist mode, 18 h
# Method in brief: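 TR-UAS-bla GripTite HEK293 cells in 2% charcoal/dextran FBS medium; compounds 0.59 nM to 92 uM with T3 at 0.4nM final, 18 h at 37 C. Beta-lactamase read by CCF4 fluorescence (460/530 nm); Hill fits gave IC50 and efficacy.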
# [4] = target: Voltage-gated inwardly rectifying potassium channel KCNH2 (Homo sapiens) (UniProt Q12809); test: qHTS Assay for Small Molecule Inhibitors of the Human hERG Channel Activity (AID 588834);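 note: U2OS cells transduced with hERG by BacMam; top concentration of the series differs between compounds; lower thallium flux fluorescence means stronger hERG block; nearly all actives have a fitted effect of over 50% in size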
# Method in brief: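 Cells were infected with hERG-BacMam virus for 4 hrs at room temperature, grown overnight, then seeded at 2000/well. After dye loading and roughly 10 min compound treatment, thallium influx was triggered and fluorescence recorded.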
# [5] = target: Luciferin 4-monooxygenase (Photinus pyralis) (UniProt P08659); test: Biochemical firefly luciferase enzyme assay for NPC (AID 624030); note: nearly all actives have a fitted effect of over 70% in size; note: potency is the fitted concentration of half-maximal effect
# Excerpt: Charcot-Marie-Tooth-Association [CMTA] National Center for Advancing Translational Sciences [NCATS] Charcot-Marie-Tooth (CMT) disease was first characterized by Jean-Martin Charcot and Pierre Marie in France and, independently, by Howard Henry Tooth in England in 1886. CMT is one of the most common inherited neurological diseases, affecting approximately 1 in 2,500 Americans. […] The most prevalent type of CMT is known as CMT1A and caused by a duplication of the PMP22 gene which leads to over-expression of this protein. PMP22 is a glycosylated intrinsic membrane protein accounting for 2-5% of the myelin protein content, and its over-expression results in demyelination and subsequently axonal loss. A pair of cellular transcription-based assays was developed in the S16 rat Schwann cell lines (Hai, M., et al., 2002) stably transfected with orthogonal reporters - firefly luciferase (Fluc) and beta-lactamase (beta-Lac) - whose expression is driven by an intronic regulatory element of the PMP22 gene (Jones, E.A., et al., 2011) to recapitulate endogenous expression of PMP22. A comprehensive library of approved drugs, the NCGC Pharmaceutical Collection (Huang, R., et al., 2011), was screened in the cross-validating platform of the orthogonal reporter assays to identify drug modulators inhibitory towards PMP22 expression. A set of counter-screens was devised to address non-specific activity of the library. […]
# Compounds were transferred to the plates in 23nl, and one microliter/well luciferase enzyme-buffer solution (10 nM P. pyralis luciferase and 50 mM Tris Acetate final concentrations) was dispensed yielding a final reaction volume of […]. Luciferase luminescence was measured by a ViewLux plate reader within 5 minutes of enzyme-buffer addition. The % activity was determined by normalizing to the average readings of PTC124 (a positive control) relative to DMSO (0% Activity). The concentration-effect curves were then classified based on curve quality (r2), response magnitude and degree of measured activity.
# [6] = S16 Schwann cell viability assay (CellTiter-Glo assay) (AID 624031);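 note: native untransfected S16 rat Schwann cells; cellular ATP luminescence as a viability measure; series mostly up to about 58 µM; nearly all actives have a fitted effect of over 70% in size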
# Method in brief: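 Cells were seeded at 500-750 per well in phenol red-free DMEM with 10% FBS and left overnight. Compounds or DMSO were pinned in, incubation ran 24 h at 37 °C/5% CO2, then CellTiter-Glo reagent was added and luminescence measured.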
# [7] = qHTS assay for small molecule antagonists of retinoid X receptor alpha signaling (AID 588546; active = well fitted inhibition curve with a large enough effect in the signal ratio, with a control signal flat, not every such curve was filed as active; the % refers to the signal ratio;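 note: cells stimulated with 9-cis-retinoic acid as agonist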); conditions: HEK293T RXRa-UAS-bla, beta-lactamase ratio, antagonist mode; measured here: W530 green channel, cytotoxicity proxy
# Method in brief: (§1)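 Beta-lactamase reporter inhibition, read as CCF4 fluorescence ratio (ex 405, em 460/530 nm) after 2 h at RT. HEK293T UAS-bla cells, 2500/well, were stimulated with 9-cis-RA at 500 or 100 nM final alongside test compound for 18 h at 37 C.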
# [8] = target: Retinoic acid receptor RXR-alpha (Homo sapiens) (UniProt P19793); test: as above; conditions: HEK293T RXRa-UAS-bla, beta-lactamase ratio, antagonist mode
# Method in brief: as §1
# [9] = S16 Schwann cell PMP22 intronic element firefly luciferase assay (AID 624032); conditions: S16 rat Schwann cells, PMP22 element FLuc, 24 h; note: potency is the fitted concentration of half-maximal effect; nearly all actives have a fitted effect of over 30% in size
# Excerpt: Charcot-Marie-Tooth-Association [CMTA]
# National Center for Advancing Translational Sciences [NCATS]
# Charcot-Marie-Tooth (CMT) disease was first characterized by Jean-Martin Charcot and Pierre Marie in France and, independently, by Howard Henry Tooth in England in 1886. CMT is one of the most common inherited neurological diseases, affecting approximately 1 in 2,500 Americans. […] The most prevalent type of CMT is known as CMT1A and caused by a duplication of the PMP22 gene which leads to over-expression of this protein. PMP22 is a glycosylated intrinsic membrane protein accounting for 2-5% of the myelin protein content, and its over-expression results in demyelination and subsequently axonal loss. […]
# The FLuc-expressing S16 cells were seeded in white solid 1536-well plates at between 500-750 cells/4uL in DMEM medium containing 10% FBS, w/o phenol red. […] Luminescence was measured on a ViewLux plate reader (Perkin Elmer). The % activity was determined by normalizing to the average readings of PTC124 (a positive control) - treated cells relative to DMSO-treated cells (0% Activity). The concentration-effect curves were then classified based on curve quality (r2), response magnitude and degree of measured activity.
# [10] = S16 Schwann cell PMP22 intronic element beta-lactamase assay (AID 624044; calls by dose curve; note: potency is the fitted concentration of half-maximal effect; nearly all actives have a fitted effect of over 15% in size); conditions: S16 rat Schwann cells, PMP22 element beta-lactamase FRET, 24 h
# Method in brief: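 Beta-lactamase reporter under a PMP22 intronic regulatory element in stable S16 rat Schwann cells; 24 h compound exposure. 460 nm blue signal normalized between DMSO (0%) and potassium clavulanate, with 535 nm FRET tracking viability; curves classed by r2 and response.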
# Sequence of Thyroid hormone receptor beta (Homo sapiens) (P10828 whole entry, looked up): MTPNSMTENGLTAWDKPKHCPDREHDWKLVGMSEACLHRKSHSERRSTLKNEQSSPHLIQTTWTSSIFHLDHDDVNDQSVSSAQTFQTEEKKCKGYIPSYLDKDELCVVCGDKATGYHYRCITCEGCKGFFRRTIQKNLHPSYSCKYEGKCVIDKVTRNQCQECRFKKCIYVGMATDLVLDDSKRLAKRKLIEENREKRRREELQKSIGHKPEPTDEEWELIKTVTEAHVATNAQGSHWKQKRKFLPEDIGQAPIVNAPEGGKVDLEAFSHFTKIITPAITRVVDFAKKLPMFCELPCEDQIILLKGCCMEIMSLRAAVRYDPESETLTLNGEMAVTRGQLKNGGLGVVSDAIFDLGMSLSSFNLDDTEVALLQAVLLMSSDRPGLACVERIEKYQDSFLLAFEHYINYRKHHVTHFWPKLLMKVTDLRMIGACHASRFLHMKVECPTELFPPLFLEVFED
# Sequence of Retinoic acid receptor RXR-alpha (Homo sapiens) (P19793 whole entry, looked up): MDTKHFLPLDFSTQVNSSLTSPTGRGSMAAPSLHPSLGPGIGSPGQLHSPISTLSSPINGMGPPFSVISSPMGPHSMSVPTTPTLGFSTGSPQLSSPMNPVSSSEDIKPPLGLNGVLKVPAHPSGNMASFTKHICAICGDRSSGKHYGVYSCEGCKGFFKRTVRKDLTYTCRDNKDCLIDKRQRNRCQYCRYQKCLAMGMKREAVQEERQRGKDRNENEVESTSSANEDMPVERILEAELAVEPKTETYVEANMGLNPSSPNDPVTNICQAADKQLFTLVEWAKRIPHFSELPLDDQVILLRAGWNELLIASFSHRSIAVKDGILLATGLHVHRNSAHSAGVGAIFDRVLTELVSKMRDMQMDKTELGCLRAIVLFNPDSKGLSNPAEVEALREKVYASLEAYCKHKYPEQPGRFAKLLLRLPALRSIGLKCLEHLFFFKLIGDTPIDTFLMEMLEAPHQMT
# Sequence of Luciferin 4-monooxygenase (Photinus pyralis) (P08659 whole entry, looked up): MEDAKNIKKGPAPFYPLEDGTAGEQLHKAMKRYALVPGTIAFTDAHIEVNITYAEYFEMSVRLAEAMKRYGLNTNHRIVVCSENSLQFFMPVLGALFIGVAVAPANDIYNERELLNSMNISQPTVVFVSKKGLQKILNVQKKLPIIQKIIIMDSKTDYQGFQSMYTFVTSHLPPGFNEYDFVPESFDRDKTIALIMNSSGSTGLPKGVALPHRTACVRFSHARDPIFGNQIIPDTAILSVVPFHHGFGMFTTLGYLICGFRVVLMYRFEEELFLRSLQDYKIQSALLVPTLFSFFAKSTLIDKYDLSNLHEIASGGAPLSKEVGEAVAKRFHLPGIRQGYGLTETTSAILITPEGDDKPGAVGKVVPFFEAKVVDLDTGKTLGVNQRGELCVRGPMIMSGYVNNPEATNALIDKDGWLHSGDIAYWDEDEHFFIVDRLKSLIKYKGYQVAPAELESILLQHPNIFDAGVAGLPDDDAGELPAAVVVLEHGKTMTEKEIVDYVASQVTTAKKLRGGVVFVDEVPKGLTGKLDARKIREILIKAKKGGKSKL
# Sequence of Voltage-gated inwardly rectifying potassium channel KCNH2 (Homo sapiens) (Q12809 whole entry, looked up): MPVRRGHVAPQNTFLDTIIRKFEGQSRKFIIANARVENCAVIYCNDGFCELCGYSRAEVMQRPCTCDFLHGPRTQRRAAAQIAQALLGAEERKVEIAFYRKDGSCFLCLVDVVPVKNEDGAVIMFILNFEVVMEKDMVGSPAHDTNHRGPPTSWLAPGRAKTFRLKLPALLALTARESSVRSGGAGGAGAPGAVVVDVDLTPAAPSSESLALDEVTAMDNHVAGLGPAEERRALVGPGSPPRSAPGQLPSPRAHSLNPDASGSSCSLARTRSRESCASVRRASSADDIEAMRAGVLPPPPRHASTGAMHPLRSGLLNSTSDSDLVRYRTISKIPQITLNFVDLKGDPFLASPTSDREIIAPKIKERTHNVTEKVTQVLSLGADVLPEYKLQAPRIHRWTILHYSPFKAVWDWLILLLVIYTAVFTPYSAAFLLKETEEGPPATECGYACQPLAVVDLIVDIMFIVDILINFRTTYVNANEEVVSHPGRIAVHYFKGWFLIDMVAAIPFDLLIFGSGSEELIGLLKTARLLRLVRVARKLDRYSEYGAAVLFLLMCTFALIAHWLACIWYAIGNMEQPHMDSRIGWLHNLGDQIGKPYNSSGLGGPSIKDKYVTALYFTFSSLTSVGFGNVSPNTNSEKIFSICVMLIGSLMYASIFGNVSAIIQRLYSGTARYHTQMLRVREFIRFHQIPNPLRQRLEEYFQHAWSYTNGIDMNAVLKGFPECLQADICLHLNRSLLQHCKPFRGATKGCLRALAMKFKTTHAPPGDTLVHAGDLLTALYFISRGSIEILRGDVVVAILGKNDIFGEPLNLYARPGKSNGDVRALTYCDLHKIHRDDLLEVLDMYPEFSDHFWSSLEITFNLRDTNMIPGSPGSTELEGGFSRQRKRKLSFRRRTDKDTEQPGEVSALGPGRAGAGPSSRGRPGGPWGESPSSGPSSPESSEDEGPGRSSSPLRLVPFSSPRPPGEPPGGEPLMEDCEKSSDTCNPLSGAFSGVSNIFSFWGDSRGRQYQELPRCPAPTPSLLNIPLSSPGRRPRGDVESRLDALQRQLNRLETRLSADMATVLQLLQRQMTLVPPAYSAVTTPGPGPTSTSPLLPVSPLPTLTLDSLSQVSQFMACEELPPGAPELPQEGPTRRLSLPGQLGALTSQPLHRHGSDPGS
Compound,outcome [1],outcome [2],activity change % (negative = inhibition) [3],outcome [4],Potency [5],outcome [6],max response [7] [%],max response [8],Potency [9],Potency [10]
CC(=O)O[C@H]1C(=O)[C@@]2(C)[C@H]([C@H](OC(=O)c3ccccc3)[C@]3(O)C[C@H](OC(=O)[C@H](O)[C@@H](NC(=O)c4ccccc4)c4ccccc4)C(C)=C1C3(C)C)[C@]1(OC(C)=O)CO[C@@H]1C[C@@H]2O,inactive,inactive,-8.03% (inactive),inactive,inactive,inactive,,,,
Nc1ccccc1N,inactive,inactive,-38.2% (inactive),inactive,2630 nM (active),,1.4,-8.62% (inactive),,
CC[C@]1(O)CC2CN(CCc3c([nH]c4ccccc34)[C@@](C(=O)OC)(c3cc4c(cc3OC)N(C)[C@H]3[C@@](O)(C(=O)OC)[C@H](OC(C)=O)[C@]5(CC)C=CCN6CC[C@]43[C@@H]65)C2)C1 (stereo partly drawn),,,,,inactive,,,,721 nM (active),224 nM (active)
CC(=O)O[C@@H]1CC(C)=C2[C@H]1[C@H](C)CC[C@H]2/C=C(\C)C(=O)O,inactive,inactive,19.9% (inactive),inactive,,,-4.2,22.1% (inactive),,
Cc1ccc(N)cc1O,inactive,inactive,-1.32% (inactive),inactive,,,-3.5,0.585% (inactive),,
